The structures appear in SMILES notation. Out of some 340,000 compounds screened, about 3,300 (0.97%) were called active. Another 9% or so got no clear call; they are omitted. Calls follow the shape of the dose curve; as a rule, active = well fitted inhibition curve with a large enough effect; inconclusive = small, poorly fitted or top-dose-only effect, or effect the other way; inactive = flat fitted curve, though single readings scatter. This is one part of the list.
Potency is read from the fitted curve at half-maximal effect.

The nature of the assay: qHTS Assay for Modulators of miRNAs and/or Inhibitors of miR-21. Also: nearly all actives have a fitted effect of over 55% in size. Conditions: HeLa miR-21-FLuc reporter, luciferase luminescence, 48 h; actives lower the signal. The essentials:
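HeLa cells stably expressing CMV-driven firefly luciferase with a downstream miR-21 binding sequence, endogenously expressing miR-21, were treated with titrations (up to about 40uM final) for 48 hours at 37 degree Celsius. Luciferase luminescence was read after lysis.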
For `O=C(Nc1ccccc1)c1cc2n(n1)C(C(F)(F)F)CC(C1CC1)N2` (centres undefined), the Potency was 6.56 µM (active).

As for `CCOC(=O)c1sc2nc3c(cc2c1N)COC(C(C)C)C3` (centres undefined), the Potency is 0.0414 µM (active).

On to `COc1ccc(Nc2cc(Nc3cccc(OC)c3)ncn2)cc1`, for which the Potency was 14.7 µM (active).

Regarding `COc1ccc(-c2nc(-c3ccc(Br)cc3)no2)c(OC)c1`, the Potency was 0.585 µM (active). In the case of `CSc1ccccc1-c1nc(-c2ccncc2)no1` it was 1.85 µM (active); in that of `Cc1c(C(=O)OC2CCC(C)CC2)[nH]c2c1C(=O)CCC2` (centres undefined), 0.464 µM (active); in that of `C=CCn1c(SCC(=O)Nc2ccc(-c3nc4ccc(C)cc4s3)cc2)nnc1-c1ccncc1`, 8.26 µM (active). With `O=C(Nc1ccccc1)c1ccc(-c2ccccc2Cl)o1` the figure was 3.69 µM (active); with `CC(=O)c1sc(-c2ccc(F)cc2F)nc1C`, 14.7 µM (active); with `N#Cc1c(N)nc2c(c1N)CC(COc1ccccc1)O2` (centres undefined), 7.36 µM (active). Turning to `COc1ccc(-c2nc(-c3ccncc3)no2)cc1`, the Potency is 0.464 µM (active).

Consider `COc1cc(O)sc1C=Nc1ccc(Cl)cc1`, for which the Potency is 7.36 µM (active). In the case of `CC(=O)c1ccc(NS(=O)(=O)c2cccc(C)c2)cc1` it was 11.7 µM (active); in that of `COc1ccc(CCNc2ncccc2C#N)cc1OC`, 6.56 µM (active).

For the molecule `Cc1ccc(-c2nc(-c3ccncc3)no2)cc1C`, the Potency is 0.585 µM (active). `CCN1CCN(Cc2ccc(NC(=O)Nc3ccccc3Cl)cc2)CC1`: the Potency is 1.31 µM (active). In the case of `c1ccc(-c2nnc(-c3ccccc3)nn2)cc1` it was 2.07 µM (active); in that of `O=C(OCc1ccccc1)N1CCc2ccccc21`, 1.17 µM (active). Turning to `COc1cccc(Nc2ncnc3sc(C)cc23)c1`, the Potency is 6.56 µM (active). Turning to `COc1cccc(Nc2ncnc3ccccc23)c1`, the Potency was 2.33 µM (active).

Regarding `COc1ccc(Nc2ncnc3sc(C)cc23)cc1`, the Potency is 11.7 µM (active). For `Fc1ccccc1Nc1nc2ccccc2n2nnnc12`, the Potency is 16.5 µM (active). In the case of `O=C(Nc1ccc(-c2nc3ncccc3o2)cc1)c1ccco1` it was 1.85 µM (active); in that of `c1ccc(C2=NN(c3ccccc3)CC2)cc1`, 5.21 µM (active); in that of `Nc1nc2sc3c(c2c(=O)s1)CCCC3`, 16.5 µM (active). For the molecule `C=CCn1c(SCC(=O)Nc2ccc(-c3nc4ccc(C)cc4s3)cc2)nnc1-c1ccccc1`, the Potency is 1.17 µM (active).

Take `COc1cccc(Nc2ncnc3sccc23)c1`: the Potency is 7.36 µM (active). `Cc1c(/C=C/C(=O)c2ccc(O)cc2)cnn1C`: the Potency was 18.5 µM (active). With `CCC(=O)Nc1nnc(/C=C/c2ccc(OC)cc2)s1` the figure was 11.7 µM (active).

These data come from PubChem BioAssay AID2289 (National Center for Advancing Translational Sciences (NCATS), 2010).
